“And” between values parts separate entries of the source, which are not always exact repeats. Equal entries are not always repeated. Results filed as inconclusive are left out. Entries that show only a call come without a potency. A number with no mark means an inactive call. The source made the active and inactive calls. Calls follow the shape of the dose curve; as a rule, active = well fitted curve in the direction sought with a large enough effect in the repeat runs; inconclusive = weak or mixed curves; inactive = no such curve, though single readings can be large; an effect the other way counts as inactive or inconclusive.
Also: nearly all actives have a fitted effect of over 50% in size.
Potency is read from the fitted curve at half-maximal effect.

The nature of one test: qHTS RealTime-Glo MT Cell Viability Assay in HepG2 cells - 16 hour (AID 1224885). Conditions: RealTime-Glo luminescence; series mostly up to 76.8 µM. Summed up:
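Viability was tracked continuously by NanoLuc luminescence from prosubstrate reduced by living HepG2 cells, at successive time points over 40 h of compound exposure. Cells with reagent were preincubated 5 h at 37 °C before compound addition.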
For `N#Cc1ccc(N(CC(N)=O)CC(F)(F)F)cc1C(F)(F)F`, the Potency entry was “inactive”.
The same measure, in the same setting: to `CCCCn1cc[n+](C)c1.[Cl][Fe-]([Cl])([Cl])[Cl]` belongs “inactive”.
Same read-out and setting: the value for `CN1C2CCC(C)(C)C1CC(OC(=O)C(O)(c1cccs1)c1cccs1)C2` (stereo not drawn) was “inactive”; that for `O=C(O)[C@H](O)[C@@H](O)C(=O)O` was “inactive”.
For `ClC1=C(Cl)[C@]2(Cl)[C@H]3[C@H]([C@@H]4C=C[C@H]3C4)[C@@]1(Cl)C2(Cl)Cl`, the Potency is 49 µM (active).
Same read-out and setting: the value for `CCNc1nc(NC(C)C(C)C)nc(SC)n1` (stereo not drawn) was “inactive”.
The same measure, in the same setting: to `[Cl-].[Cl-].[Cl-].[Yb+3]` belongs “inactive”; to `CCN(CC)CCc1c[nH]c2ccccc12`, “inactive”.
Still for that read-out and setting: to `O=C(O)CCCCCCNC1c2ccccc2CCc2ccccc21` belongs “inactive”; to `C#CCO`, “inactive”; to `CCn1cc[n+](C)c1` (tested in a mixture with another compound), “inactive”.
As for `CC(=O)[O-].CC(=O)[O-].O.O.[Zn+2]`, the Potency entry is “inactive”.
The same measure, in the same setting: the value for `Clc1cc(Cl)c(-c2cc(Cl)c(Cl)cc2Cl)cc1Cl` was “inactive”; that for `O=S(=O)(O)F` was “inactive”; that for `COC(=O)/C=C(\C)OP(=O)(OC)OC` was “inactive”.
Still for that read-out and setting: the value for `CN=C=O` was “inactive”; that for `CNN` was “inactive”; that for `CC[C@H](C)[C@H]1O[C@]2(C=C[C@@H]1C)C[C@@H]1C[C@@H](C/C=C(\C)[C@@H](O[C@H]3C[C@H](OC)[C@@H](O[C@H]4C[C@H](OC)[C@@H](NC)[C@H](C)O4)[C@H](C)O3)[C@@H](C)/C=C/C=C3\CO[C@@H]4[C@H](O)C(C)=C[C@@H](C(=O)O1)[C@]34O)O2` was 12.3 µM (active).
Consider `O=[N+]([O-])c1ccccc1-c1ccccc1`, for which the Potency entry was “inactive”.
The same measure, in the same setting: to `COc1c2c(cc3c1OCO3)CCN(C)C2` belongs “inactive”; to `BrCC(Br)(Br)Br`, “inactive”.
Still for that read-out and setting: the value for `CCC[CH2][Sn]([CH2]CCC)([CH2]CCC)[CH2]CCC` was 6.92 µM (active); that for `O=[N+]([O-])c1cc(C(F)(F)F)c(Cl)c([N+](=O)[O-])c1Nc1ncc(C(F)(F)F)cc1Cl` was 24.5 µM (active); that for `CCCCN(CCCC)C(=S)[S-].CCCCN(CCCC)C(=S)[S-].[Ni+2]` was “inactive”.
For the compound `CCCCn1cc[n+](C)c1` (tested in a mixture with another compound), the Potency result was “inactive”.
Still for that read-out and setting: the value for `CCC(C)Br` (stereo not drawn) was “inactive”; that for `C[N+]1(C)[C@@H]2CC[C@H]1CC(OC(=O)C(CO)c1ccccc1)C2` (stereo partly drawn) was “inactive”.
The same measure, in the same setting: to `CCCCc1ccccc1` belongs “inactive”.
Same read-out and setting: the value for `NC(=O)C(Cl)Cl` was “inactive”; that for `COP(=S)(OC)Oc1ccc([N+](=O)[O-])c(C)c1` was “inactive”.
On to `CNC(=O)Oc1cc(C)cc(C(C)C)c1`, for which the Potency result was “inactive”.
Same read-out and setting: to `CN` belongs “inactive”; to `CCNS(=O)(=O)C(F)(F)C(F)(F)C(F)(F)C(F)(F)C(F)(F)C(F)(F)C(F)(F)C(F)(F)F`, “inactive”; to `[F][Sn]([c]1ccccc1)([c]1ccccc1)[c]1ccccc1`, 0.871 µM (active).
For `Clc1c(Cl)c(Cl)c(Cl)c(Cl)c1Cl`, the activity change, negative = cytotoxic was -0.903% [at 6.97 µM].
Regarding `Nc1nc(N)c(N)c(N)n1`, the Potency entry was “inactive”.
As to `Fc1ccc(C(OCCN2CCN(CCCc3ccccc3)CC2)c2ccc(F)cc2)cc1`, the Potency is 23.9 µM (active).
In the case of `CCN(CC)C(=O)N[C@@H]1C=C2c3cccc4[nH]cc(c34)C[C@@H]2N(C)C1`, the Potency entry is “inactive”.
The same measure, in the same setting: the value for `O=C1C2(Cl)C3(Cl)C4(Cl)C(Cl)(Cl)C5(Cl)C3(Cl)C1(Cl)C5(Cl)C24Cl` (stereo not drawn) was 48.2 µM (active) and 46.9 µM (active).

A further test in a line: qHTS RealTime-Glo MT Cell Viability Assay in HEK293 cells - 24 hour (AID 1224886). As to activity change, negative = cytotoxicity: top concentration of the series differs between compounds. Conditions: RealTime-Glo luminescence; series mostly up to 76.8 µM. The method, boiled down: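 Viability tracked continuously by luminescence as live cells reduce a prosubstrate for NanoLuc; HEK293 cells preincubated 5 h, compound-treated at 37 C, and read at 0, 8, 16, 24, 32 and 40 h.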
As to `N#Cc1ccc(N(CC(N)=O)CC(F)(F)F)cc1C(F)(F)F`, the Potency result was “inactive”.
The same measure, in the same setting: to `CCCCn1cc[n+](C)c1.[Cl][Fe-]([Cl])([Cl])[Cl]` belongs “inactive”.
Same read-out and setting: to `CN1C2CCC(C)(C)C1CC(OC(=O)C(O)(c1cccs1)c1cccs1)C2` (stereo not drawn) belongs “inactive”; to `O=C(O)[C@H](O)[C@@H](O)C(=O)O`, “inactive”.
The same measure, in the same setting: the value for `ClC1=C(Cl)[C@]2(Cl)[C@H]3[C@H]([C@@H]4C=C[C@H]3C4)[C@@]1(Cl)C2(Cl)Cl` was 43.6 µM (active).
In the case of `CCNc1nc(NC(C)C(C)C)nc(SC)n1` (stereo not drawn), the Potency entry was “inactive”.
Take `[Cl-].[Cl-].[Cl-].[Yb+3]`: the Potency result was “inactive”.
As for `CCN(CC)CCc1c[nH]c2ccccc12`, the Potency result was “inactive”.
On the same count and under the same terms, the value for `O=C(O)CCCCCCNC1c2ccccc2CCc2ccccc21` was “inactive”.
On the same count and under the same terms, the value for `C#CCO` was “inactive”; that for `CCn1cc[n+](C)c1` (tested in a mixture with another compound) was “inactive”.
Same read-out and setting: to `CC(=O)[O-].CC(=O)[O-].O.O.[Zn+2]` belongs “inactive”; to `Clc1cc(Cl)c(-c2cc(Cl)c(Cl)cc2Cl)cc1Cl`, “inactive”.
In the case of `O=S(=O)(O)F`, the Potency entry is “inactive”.
Same read-out and setting: to `COC(=O)/C=C(\C)OP(=O)(OC)OC` belongs “inactive”; to `CN=C=O`, “inactive”; to `CNN`, “inactive”.
Still for that read-out and setting: the value for `CC[C@H](C)[C@H]1O[C@]2(C=C[C@@H]1C)C[C@@H]1C[C@@H](C/C=C(\C)[C@@H](O[C@H]3C[C@H](OC)[C@@H](O[C@H]4C[C@H](OC)[C@@H](NC)[C@H](C)O4)[C@H](C)O3)[C@@H](C)/C=C/C=C3\CO[C@@H]4[C@H](O)C(C)=C[C@@H](C(=O)O1)[C@]34O)O2` was 5.49 µM (active); that for `O=[N+]([O-])c1ccccc1-c1ccccc1` was “inactive”; that for `COc1c2c(cc3c1OCO3)CCN(C)C2` was “inactive”.
Still for that read-out and setting: the value for `BrCC(Br)(Br)Br` was 45.3 µM (active); that for `CCC[CH2][Sn]([CH2]CCC)([CH2]CCC)[CH2]CCC` was 9.77 µM (active).
Turning to `O=[N+]([O-])c1cc(C(F)(F)F)c(Cl)c([N+](=O)[O-])c1Nc1ncc(C(F)(F)F)cc1Cl`, the Potency was 1.74 µM (active).
Same read-out and setting: the value for `CCCCN(CCCC)C(=S)[S-].CCCCN(CCCC)C(=S)[S-].[Ni+2]` was “inactive”; that for `CCCCn1cc[n+](C)c1` (tested in a mixture with another compound) was “inactive”.
On the same count and under the same terms, the value for `CCC(C)Br` (stereo not drawn) was “inactive”.
With `C[N+]1(C)[C@@H]2CC[C@H]1CC(OC(=O)C(CO)c1ccccc1)C2` (stereo partly drawn), the Potency entry is “inactive”.
Consider `CCCCc1ccccc1`, for which the Potency result is “inactive”.
Take `NC(=O)C(Cl)Cl`: the Potency result is “inactive”.
As for `COP(=S)(OC)Oc1ccc([N+](=O)[O-])c(C)c1`, the Potency result is “inactive”.
`CNC(=O)Oc1cc(C)cc(C(C)C)c1`: the Potency entry is “inactive”.
Same read-out and setting: the value for `CN` was “inactive”.
On the same count and under the same terms, to `CCNS(=O)(=O)C(F)(F)C(F)(F)C(F)(F)C(F)(F)C(F)(F)C(F)(F)C(F)(F)C(F)(F)F` belongs “inactive”; to `[F][Sn]([c]1ccccc1)([c]1ccccc1)[c]1ccccc1`, 0.49 µM (active).
As for `Clc1c(Cl)c(Cl)c(Cl)c(Cl)c1Cl`, the activity change, negative = cytotoxicity was 2.9% [at 6.97 µM].
On to `Nc1nc(N)c(N)c(N)n1`, for which the Potency entry is “inactive”.
For the compound `Fc1ccc(C(OCCN2CCN(CCCc3ccccc3)CC2)c2ccc(F)cc2)cc1`, the Potency is 9.52 µM (active).
The same measure, in the same setting: the value for `CCN(CC)C(=O)N[C@@H]1C=C2c3cccc4[nH]cc(c34)C[C@@H]2N(C)C1` was “inactive”.
The same measure, in the same setting: the value for `O=C1C2(Cl)C3(Cl)C4(Cl)C(Cl)(Cl)C5(Cl)C3(Cl)C1(Cl)C5(Cl)C24Cl` (stereo not drawn) was 17.1 µM (active) and 41.8 µM (active).
